# Measurements: PubChem BioAssay
# Active and inactive are the calls of the source.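 Rule for the calls, unless noted: active = thallium flux through the channel raised or lowered by more than 3 SD from vehicle-only wells, actives on both sides; inactive = the rest.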
# Assays:
# [1] = modulation of C. elegans fzo-1 (AID 1259413; call rule not given here;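 note: fzo-1 mutant C. elegans worms in liquid wells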); conditions: C. elegans fzo-1 modulator screen, mean read-out; stronger effect = higher value
# [2] = liver-stage malaria parasite growth inhibition, primary screen, cell-based, HepG2, luciferase luminescence, HepG2 viability (AID 624349; in the data active = parasite load remaining mostly below about 12%, no sharp cut-off; inactive = mostly above about 10%;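 note: 100% = mean of DMSO negative control wells on the same plate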); conditions: P. berghei liver stage in HepG2, luciferase luminescence, concentration not given here; parasite load remaining: stronger effect = lower value; viability: measured here: HepG2 viability without parasites
# [3] = Cy5 fluorescence interference with SSB-bound oligo, artefact control for HCV NS3 helicase inhibitor project, biochemical, NIH Clinical Collection, E. coli SSB (AID 743268; call rule not given here)
# [4] = system: Hepatitis C virus NS3 helicase; assay: HCV NS3 helicase inhibitors, primary screen, biochemical, fluorescence polarization, NIH Clinical Collection (AID 743270; call rule not given here); conditions: NS3 helicase binding to Cy5-dT15 DNA, stronger effect = higher value, concentration not given here
# [5] = target: Single-stranded DNA-binding protein (Escherichia coli (strain K12)) (UniProt P0AGE0); assay: E. coli SSB displacement from DNA, counter-screen for HCV NS3 helicase inhibitor project, biochemical, fluorescence polarization, NIH Clinical Collection (AID 743271; in the data active = inhibition above about 28%); conditions: stronger effect = higher value, concentration not given here
# [6] = fluorescence interference in NS3h assay format, artefact control for HCV NS3 helicase inhibitor project, biochemical, NIH Clinical Collection (AID 743272; call rule not given here;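 note: HCV NS3 helicase with a Cy5 labelled single stranded DNA probe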); conditions: fluorescence interference counterscreen, stronger effect = lower value
# [7] = sensitizers of A549 cells to miR-34 induction, primary screen, imaging, A549 dox-inducible miR-34, nuclei and caspase counts (AID 1347080;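 active = compounds whose cell count with miR-34 switched on is under 0.7 times the count with it off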); conditions: A549 miR-34 inducible, Hoechst nuclei count, 48 h
# [8] = viability rescue of complex I mutant cybrids, primary screen, cell-based, galactose medium, ATP luminescence (AID 1645843;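 active = z-score of at least 1.8 in each of two replicates, scored against plate mean and spread of sample wells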;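 note: positive z means more ATP and so rescue of galactose-driven cybrid death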); conditions: complex I mutant cybrid cells, 72 h, stronger effect = higher value
# F380Y = assay: modulators of BK channel variants, profiling panel, selectivity assay, cell-based, U2OS BacMam, thallium flux, beta subunits (AID 1259406); conditions: at 30 µM;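 note: initial slope of Thallos dye fluorescence rise after thallium is added; log ratio against the mean of 0.3% DMSO vehicle wells on the same plate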
# F380Y/beta1 = assay: as above; conditions: at 30 µM
# F380Y/beta2Delta = assay: as above; conditions: at 30 µM
# F380Y/beta4 = assay: as above; conditions: at 30 µM
# [9] = target: Calcium-activated potassium channel subunit alpha-1 (Homo sapiens) + Leucine-rich repeat-containing protein 26 (Homo sapiens) (UniProt Q12791+Q2I0M4); assay: as above; conditions: F380Y/Slo1WT/gamma1, at 30 µM
# Chain of Calcium-activated potassium channel subunit alpha-1 (Homo sapiens) + Leucine-rich repeat-containing protein 26 (Homo sapiens) (Q2I0M4 whole entry, looked up, one chain of several): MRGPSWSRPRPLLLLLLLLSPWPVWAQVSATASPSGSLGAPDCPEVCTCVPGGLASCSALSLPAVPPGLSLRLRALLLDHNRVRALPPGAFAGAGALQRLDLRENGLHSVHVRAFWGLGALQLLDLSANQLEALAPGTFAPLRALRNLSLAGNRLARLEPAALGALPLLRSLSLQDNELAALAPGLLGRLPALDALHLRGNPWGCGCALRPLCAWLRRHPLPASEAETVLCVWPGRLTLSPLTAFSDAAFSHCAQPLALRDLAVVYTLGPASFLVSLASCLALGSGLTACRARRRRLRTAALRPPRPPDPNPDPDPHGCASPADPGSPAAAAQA
# R275C = assay: as above; conditions: at 30 µM
# R275C/beta1 = assay: as above; conditions: at 30 µM
# R275C/beta2Delta = assay: as above; conditions: at 30 µM
# R275C/beta4 = assay: as above; conditions: at 30 µM
# R275C/Slo1WT/beta2 = assay: as above; conditions: at 30 µM
# [10] = stronger effect = lower value, cell number ratio, induced over uninduced
# [11] = measured here: relative caspase fold change +Dox/-Dox
# [12] = measured here: total cells with miR-34 induction, stronger effect = lower value
# [13] = measured here: total cells without miR-34 induction
structure (smiles),measurement,setting,value
CN(C)c1ccc(O)c2c1C[C@H]1C[C@H]3[C@H](N(C)C)C(=O)C(C(N)=O)=C(O)C3(O)C(=O)C1=C2O (some centres not stated),mean signal,[1],263 (inactive)
CC(C)C[C@H](NC(=O)[C@@H](COC(C)(C)C)NC(=O)[C@H](Cc1ccc(O)cc1)NC(=O)[C@H](CO)NC(=O)[C@H](Cc1c[nH]c2ccccc12)NC(=O)[C@H](Cc1cnc[nH]1)NC(=O)[C@H]1CCC(=O)N1)C(=O)N[C@H](CCCN=C(N)N)C(=O)N1CCC[C@@H]1C(=O)NNC(N)=O,mean signal,[1],236 (inactive)
CN1CCN2c3ncccc3Cc3ccccc3[C@@H]2C1,parasite load remaining,[2],60.5% (inactive)
same,viability,[2],95.7%
same,fluorescence ratio,[3],1 (inactive)
same,inhibition,[4],-1.36% (inactive)
same,inhibition,[5],4.1% (inactive)
same,fluorescence ratio,[6],1.01 (inactive)
same,fold change,[7]; [10],1.01 (inactive)
same,fold change,[7]; [11],3.94
same,cell count,[7]; [12],10600
same,cell count,[7]; [13],10500
same,z-score,[8],0.765 (inactive)
same,log fold change Tl+ flux,F380Y,0.081 (inactive)
same,log fold change Tl+ flux,F380Y/beta1,0.0391 (inactive)
same,log fold change Tl+ flux,F380Y/beta2Delta,0.0643 (inactive)
same,log fold change Tl+ flux,F380Y/beta4,0.0496 (inactive)
same,log fold change Tl+ flux,[9],-0.00307 (inactive)
same,log fold change Tl+ flux,R275C,0.0138 (inactive)
same,log fold change Tl+ flux,R275C/beta1,0.0202 (inactive)
same,log fold change Tl+ flux,R275C/beta2Delta,0.0645 (inactive)
same,log fold change Tl+ flux,R275C/beta4,0.023 (inactive)
same,log fold change Tl+ flux,R275C/Slo1WT/beta2,-0.0289 (inactive)
CO[C@H]1C=CO[C@@]2(C)Oc3c(C)c(O)c4c(O)c(c5c(nc6cc(C)ccn65)c4c3C2=O)NC(=O)C(C)=CC=C[C@H](C)[C@H](O)[C@@H](C)[C@@H](O)[C@@H](C)[C@H](OC(C)=O)[C@@H]1C,parasite load remaining,[2],97.9% (inactive)
same,viability,[2],78.8%
same,fluorescence ratio,[3],0.98 (inactive)
same,inhibition,[4],1.19% (inactive)
same,inhibition,[5],1.44% (inactive)
same,fluorescence ratio,[6],1.01 (inactive)
same,log fold change Tl+ flux,F380Y,-0.487 (active)
same,log fold change Tl+ flux,F380Y/beta1,-0.224 (active)
same,log fold change Tl+ flux,F380Y/beta2Delta,-0.411 (active)
same,log fold change Tl+ flux,F380Y/beta4,-0.508 (active)
same,log fold change Tl+ flux,[9],-0.124 (active)
same,log fold change Tl+ flux,R275C,-0.242 (active)
same,log fold change Tl+ flux,R275C/beta1,0.0122 (inactive)
same,log fold change Tl+ flux,R275C/beta2Delta,-0.0244 (inactive)
same,log fold change Tl+ flux,R275C/beta4,-0.0127 (inactive)
same,log fold change Tl+ flux,R275C/Slo1WT/beta2,-0.00936 (inactive)
CC/C(=C(/c1ccccc1)c1ccc(OCCN(C)C)cc1)c1ccccc1,mean signal,[1],234 (inactive)
CC1(C)O[C@@H]2C[C@H]3[C@@H]4C[C@H](F)C5=CC(=O)C=CC5(C)[C@@]4(F)[C@@H](O)CC3(C)C2(C(=O)CO)O1 (some centres not stated),mean signal,[1],256 (inactive)
CON=C(C(=O)N[C@@H]1C(=O)N2C(C(=O)O)=C(COC(N)=O)CS[C@H]12)c1ccco1,parasite load remaining,[2],58.2% (inactive)
same,viability,[2],88.2%
same,fluorescence ratio,[3],1.07 (inactive)
same,inhibition,[4],-4.09% (inactive)
same,inhibition,[5],10.2% (inactive)
same,fluorescence ratio,[6],1 (inactive)
same,fold change,[7]; [10],0.935 (inactive)
same,fold change,[7]; [11],2.12
same,cell count,[7]; [12],10600
same,cell count,[7]; [13],11300
same,z-score,[8],-0.2 (inactive)
same,log fold change Tl+ flux,F380Y,0.0216 (inactive)
same,log fold change Tl+ flux,F380Y/beta1,0.0158 (inactive)
same,log fold change Tl+ flux,F380Y/beta2Delta,0.00116 (inactive)
same,log fold change Tl+ flux,F380Y/beta4,-0.0173 (inactive)
same,log fold change Tl+ flux,[9],-0.0114 (inactive)
same,log fold change Tl+ flux,R275C,-0.0247 (inactive)
same,log fold change Tl+ flux,R275C/beta1,-0.0484 (inactive)
same,log fold change Tl+ flux,R275C/beta2Delta,-0.0289 (inactive)
same,log fold change Tl+ flux,R275C/beta4,0.0531 (inactive)
same,log fold change Tl+ flux,R275C/Slo1WT/beta2,0.0179 (inactive)
